{
  "source": "the OligoGym collection",
  "data": [
    {"molecular_target": "GRK1", "test": "pooled miR-30 sensor sort-seq; sequence = guide strand", "conditions": "shRNA", "values": [
      {"sequence": "TTCTTGTTCAGCTTCTTGCAGG", "sensor-assay potency score (higher = more potent)": -0.533},
      {"sequence": "TTGCCGGTCGCCTTCATCTGGC", "sensor-assay potency score (higher = more potent)": -1.21},
      {"sequence": "TAAACTTCGCCACTATCCCCTC", "sensor-assay potency score (higher = more potent)": -0.678},
      {"sequence": "TTGTTCAGCTTCTTGCAGGCAT", "sensor-assay potency score (higher = more potent)": 0.349},
      {"sequence": "TTGTCGCAGGTCTCATCTCTGA", "sensor-assay potency score (higher = more potent)": -1.13},
      {"sequence": "TTGTCCAGCAGCACGTTCTCGG", "sensor-assay potency score (higher = more potent)": -0.903},
      {"sequence": "TTAAGGTCCTTGAAGAGGGGGT", "sensor-assay potency score (higher = more potent)": 0.091},
      {"sequence": "TTGTTCTCCACCTTCTCTCCAC", "sensor-assay potency score (higher = more potent)": -0.0458},
      {"sequence": "TTAAACTTCGCCACTATCCCCT", "sensor-assay potency score (higher = more potent)": 0.34}
    ]},
    {"molecular_target": "GRSF1", "test": "pooled miR-30 sensor sort-seq; sequence = guide strand", "conditions": "shRNA", "values": [
      {"sequence": "TTTCTTCTTCTAAACAGTCCAC", "sensor-assay potency score (higher = more potent)": -0.0512},
      {"sequence": "TTCATGTTCTTCAAAGACCATT", "sensor-assay potency score (higher = more potent)": -0.97},
      {"sequence": "TTCTTCTTCTAAACAGTCCACT", "sensor-assay potency score (higher = more potent)": -0.559},
      {"sequence": "TTCTTCTAAACAGTCCACTATG", "sensor-assay potency score (higher = more potent)": -0.687},
      {"sequence": "ATGTATTCCATTCTCACCGTTG", "sensor-assay potency score (higher = more potent)": -1.12},
      {"sequence": "TAAGGCTTTCTGCACATCCTGC", "sensor-assay potency score (higher = more potent)": -0.572},
      {"sequence": "TCTGCTTGGAAATATCTCGATG", "sensor-assay potency score (higher = more potent)": -0.758},
      {"sequence": "TAGCAGTAGGAAAAGATGCGAT", "sensor-assay potency score (higher = more potent)": -0.689},
      {"sequence": "TATACTTCCACATACCGCTGGC", "sensor-assay potency score (higher = more potent)": -0.174},
      {"sequence": "TCGATTACCAATTTCTTCCCTG", "sensor-assay potency score (higher = more potent)": -0.139},
      {"sequence": "TTGAGCATCGCTGCAACAGCAT", "sensor-assay potency score (higher = more potent)": -0.486},
      {"sequence": "TTATATACTTAGCAGTAGGAAA", "sensor-assay potency score (higher = more potent)": -1.31}
    ]},
    {"molecular_target": "GSTO1", "test": "pooled miR-30 sensor sort-seq; sequence = guide strand", "conditions": "shRNA", "values": [
      {"sequence": "TTTCTCACTAGTAAGCAGGGCT", "sensor-assay potency score (higher = more potent)": 0.254},
      {"sequence": "TCTAATAAAGCTTCCTACCAAG", "sensor-assay potency score (higher = more potent)": -0.981},
      {"sequence": "TGAGACTGTGGGATCTTCCTTC", "sensor-assay potency score (higher = more potent)": 0.458},
      {"sequence": "TAGAGATAGAATTGCCACCAAA", "sensor-assay potency score (higher = more potent)": -1.16},
      {"sequence": "AACTCTAAGATCATCTTCTGGC", "sensor-assay potency score (higher = more potent)": -0.0597},
      {"sequence": "TTATTAGTCAGAACCTCCTCTA", "sensor-assay potency score (higher = more potent)": -0.622},
      {"sequence": "TCTAAGATCATCTTCTGGCAAG", "sensor-assay potency score (higher = more potent)": -0.832},
      {"sequence": "TATTAGTCAGAACCTCCTCTAG", "sensor-assay potency score (higher = more potent)": -0.847},
      {"sequence": "ATATTGATGACTTCATGCCTGA", "sensor-assay potency score (higher = more potent)": -0.0136},
      {"sequence": "TTTTCTTAAAGAACCACTCAGG", "sensor-assay potency score (higher = more potent)": -0.256},
      {"sequence": "TAACTTCATTGCTTCCAGCCGT", "sensor-assay potency score (higher = more potent)": -0.351},
      {"sequence": "TAGGCCAGCATAGTCTTCTTTA", "sensor-assay potency score (higher = more potent)": -0.878}
    ]},
    {"molecular_target": "GTF2H5", "test": "pooled miR-30 sensor sort-seq; sequence = guide strand", "conditions": "shRNA", "values": [
      {"sequence": "TAATTCACCCACTCGCTCCTGG", "sensor-assay potency score (higher = more potent)": 0.481},
      {"sequence": "TTGAATGATGAACTTCTTCCCC", "sensor-assay potency score (higher = more potent)": -0.395},
      {"sequence": "ATCAATGTCTTGAATGATGAAC", "sensor-assay potency score (higher = more potent)": -1.38},
      {"sequence": "TATTACAAAGACGTGAGTGTCA", "sensor-assay potency score (higher = more potent)": 0.236},
      {"sequence": "TACAGCAGAAACTGCTTCATGG", "sensor-assay potency score (higher = more potent)": -0.967},
      {"sequence": "TAACCAATTCTGCTATTACAAA", "sensor-assay potency score (higher = more potent)": -1.59},
      {"sequence": "TCTTGAATGATGAACTTCTTCC", "sensor-assay potency score (higher = more potent)": -0.75}
    ]}
  ]
}
